Results: the supplement of paper PMC7530171
Structures can show the parent of a compound that is named as a salt. ± gives the standard deviation.

test system: THP-1 macrophages infected with Mycobacterium tuberculosis H37Rv; assay: intracellular M.tb growth inhibition relative to DMSO (0) and 4 uM bedaquiline (100); higher = stronger inhibition of intracellular bacterial growth; details: 10 µM; 4 days
Experimental: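 OICR kinase inhibitor library screened in duplicate at 10 uM against THP-1 macrophages (PMA-differentiated) infected with M. tuberculosis H37Rv-pTEC27 (tdTomato RFP), 4 days at 37 C. Rows with complete host cell loss (placeholder inhibition 0, cell loss 100) were removed.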

SMILES | intracellular M.tb growth inhibition [%]
CS(=O)(=O)CCNCc1nc(-c2ccc3ncnc(Nc4ccc(OCc5cccc(F)c5)c(Cl)c4)c3c2)cs1 | 37.8 ± 12
CN(C)CCOc1ccc(-c2nc(-c3ccncc3)c(-c3ccc4c(c3)CC/C4=N\O)[nH]2)cc1 | 35.2 ± 75
Cc1cc(C(C)Nc2ccccc2)c2nc(N3CCOCC3)cc(=O)n2c1 (stereo not given) | -38.7 ± 24
Cc1ccc(NC(=O)c2ccc(CN3CCN(C)CC3)cc2)cc1Nc1nccc(-c2cccnc2)n1 [Imatinib (free base)] | 33.2 ± 16
O=C(NOCC1CC1)c1cc(Br)c(F)c(F)c1Nc1ccc(I)cc1Cl | 59.8 ± 16
C/C(=N\N=C(N)N)c1ccc(NC(=O)c2cc3cccc([N+](=O)[O-])c3[nH]2)cc1 | -73 ± 67
O=C(Nc1cc(Cl)cc2c1[nH]c1cnccc12)c1cccnc1 [PS1145 dihydrochloride] | -10.6 ± 33
CN(C)CC(C)(C)CNc1nn2c(-c3ccccc3)nnc2cc1C1CCC1 | -56.3 ± 120
C=CCn1c(=O)c2cnc(Nc3ccc(N4CCN(C)CC4)cc3)nc2n1-c1cccc(C(C)(C)O)n1 | -188 ± 280
Cn1c(=O)n(-c2ccc(C(C)(C)C#N)cc2)c2c3cc(-c4cnc5ccccc5c4)ccc3ncc21 | 26.6 ± 26
O=C1Nc2ccc(I)cc2/C1=C/c1cc(Br)c(O)c(Br)c1 | 9.15 ± 48
CCN(CC)CCCCNc1ncc2cc(-c3cc(OC)cc(OC)c3)c(NC(=O)NC(C)(C)C)nc2n1 | 34.4 ± 29
NCc1ccc(Nc2ncc(F)c(Nc3ccccc3)n2)cc1 [Dianilinopyrimidine_01] | 99.2 ± 230
CN(C)c1cc2c(Nc3ccc4c(cnn4Cc4ccccc4)c3)ncnc2cn1 | 43.5 ± 9.2
CO[C@H]1C[C@@H]2CC[C@@H](C)[C@@](O)(O2)C(=O)C(=O)N2CCCC[C@H]2C(=O)O[C@H]([C@H](C)C[C@@H]2CC[C@@H](O)[C@H](OC)C2)CC(=O)[C@H](C)/C=C(\C)[C@@H](O)[C@@H](OC)C(=O)[C@H](C)C[C@H](C)/C=C/C=C/C=C/1C [Rapamycin] | 15.9 ± 11
C[C@@H]1CCN(C(=O)CC#N)C[C@@H]1N(C)c1ncnc2[nH]ccc12 | -17.5 ± 21
CC1(C)CNc2cc(NC(=O)c3cccnc3NCc3ccncc3)ccc21 [Motesanib diphosphate salt] | 44.9 ± 27
Cc1cc(C)c(/C=C2\C(=O)Nc3ccccc32)[nH]1 | 8.19 ± 12
COC(=O)Nc1ccc(-c2nc(N3CCOCC3)c3cnn(C4CCN(C(=O)OC)CC4)c3n2)cc1 | -222 ± 330
C=CC[C@@H]1/C=C(\C)C[C@H](C)C[C@H](OC)[C@H]2O[C@@](O)(C(=O)C(=O)N3CCCC[C@H]3C(=O)O[C@H](/C(C)=C/[C@@H]3CC[C@@H](O)[C@H](OC)C3)[C@H](C)[C@@H](O)CC1=O)[C@H](C)C[C@@H]2OC | 42 ± 7.7

SMILES | intracellular M.tb growth inhibition [%]
Clc1ccc(Nc2nnc(Cc3ccncc3)c3ccccc23)cc1 [Vatalanib dihydrochloride] | -2.9 ± 24
O=c1c(-c2ccc(O)cc2)coc2cc(O)cc(O)c12 [Genistein] | 10.7 ± 10
CO[C@H]1C[C@@H]2CC[C@@H](C)[C@@](O)(O2)C(=O)C(=O)N2CCCC[C@H]2C(=O)O[C@H]([C@H](C)C[C@@H]2CC[C@@H](OC(=O)C(C)(CO)CO)[C@H](OC)C2)CC(=O)[C@H](C)/C=C(\C)[C@@H](O)[C@@H](OC)C(=O)[C@H](C)C[C@H](C)/C=C/C=C/C=C/1C [Temsirolimus] | -22.8 ± 24
C[C@@H](Oc1cc(-n2cnc3ccc(CN4CCN(C)CC4)cc32)sc1C(N)=O)c1ccccc1C(F)(F)F | -31.9 ± 42
C[C@@]1(C(=O)Nc2ccc(F)nc2)CCCN1c1nc(Nc2cc(C3CC3)n[nH]2)c2cccn2n1 | -265 ± 70
Cc1cc(Nc2ncc3cc(-c4c(Cl)cccc4Cl)c(=O)n(C)c3n2)ccc1F | 4.79 ± 6.8
COc1cc2ncnc(Nc3cccc(Cl)c3)c2cc1OC [Tyrphostin AG 1478 mesylate] | 2.11 ± 14
COc1cc2ncnc(Nc3ccc(O)cc3)c2cc1OC [Janex-1] | -138 ± 210
c1ccc(-c2n[nH]c3c2oc2ccccc23)cc1 | 7.69 ± 11
NC(=O)Nc1cc(-c2cccc(F)c2)sc1C(=O)N[C@H]1CCCNC1 | -218 ± 310
CCOc1cc(/C=C(\C#N)C(N)=O)cc(CSc2ccccc2)c1O | -116 ± 140
COc1cc2nccc(Oc3ccc(NC(=O)Nc4ccc(F)cc4F)c(F)c3)c2cc1OC | 25.2 ± 4.6
Cc1cc(Nc2nc(N[C@@H](C)c3ncc(F)cn3)ncc2Cl)[nH]n1 | -234 ± 120
CS(=O)(=O)c1cccc(CNc2nc(Nc3ccc4c(c3)CCC(=O)N4)ncc2C(F)(F)F)c1 | -96.4 ± 26
O=C1c2ccc(O)c(O)c2C(=O)c2c(O)ccc(O)c21 [Quinalizarin] | -115 ± 210
N#Cc1c(-c2ccccc2)cc(-c2cc(Br)ccc2O)[nH]c1=O | 19.8 ± 17
Cn1cc(-c2cnc3ccc4ccc(CS(=O)(=O)NCc5ccccn5)cc4c(=O)c3c2)cn1 | -162 ± 230
O=c1cc(N2CCOCC2)oc2c(-c3ccccc3)cccc12 | -0.768 ± 100
COc1cc2ncnc(Nc3ccc(O)c(Br)c3)c2cc1OC | 13.5 ± 42
O=C(Nc1cccc(Cl)c1)Nc1ncc(CCNc2ncnc3ccsc23)s1 | -53.6 ± 76
